Bioassay records: PubChem BioAssay, Broad Institute
The full list was thinned out, with hits kept by preference.
PD-1 reverse act: activators reversing PD-1 mediated T-cell inhibition, primary screen, luminescence, primary human CD4 T cells, PD-L1 beads. CellTiter-Glo 96 h. 29,000 tested, under 10 active. activation, % (no concentration beside the values). AID 2316, 2010; call rule not given here
NOMO-1 viab: NOMO-1 AML cell viability reduction, primary screen, STK33 inhibitor project, CellTiter-Glo luminescence | NOMO-1 AML viability, 72 h | inhibition, % (concentration not given with the values) | 7.5% of 37,000 active | AID 2330, 2010; in the data active means inhibition above about 80%; inconclusive means no clear call, values can overlap the other calls
YB-1 expression: inhibitors of YB-1 gene expression, primary screen, cell-based, fluorescence; U2OS, qRT-PCR YB-1 vs CDIP delta delta Cp, 16 h; hits give high values; zero = DMSO, each unit about twofold; delta delta Cp (YB-1 minus CDIP) (test concentration not listed); 0.37% of 30,000 active;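 active means delta delta Cp rounded down to an integer at or above 3, about 3 SD of DMSO wells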;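 further: higher means less YB-1 transcript or more CDIP transcript relative to DMSO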
ROS inducer: ROS inducers in U2OS cancer cells, primary screen, cell-based, H2DCF-DA fluorescence | 2% of 46,000 active | U2OS ROS induction | ROS induction (% of piperlongumine), % at 10 µM; in the data active means ROS induction above about 79%, passing the limit was not always enough; inconclusive means no clear call, values can overlap the other calls
Of the large screens only hits and unclear results are named; the others gave an inactive call.

C[C@H](CO)N1C[C@H](C)[C@H](CN(C)C(=O)Nc2ccc(C(F)(F)F)cc2)Oc2c(NC(=O)NC3CCCCC3)cccc2C1=O	NOMO-1 viab 105.7
Cc1ccc(S(=O)(=O)N(C)C[C@H]2Oc3ccc(NC(=O)Nc4ccccc4)cc3CC(=O)N([C@@H](C)CO)C[C@@H]2C)cc1	ROS inducer 123.0
COCCOC(=O)N1C(=O)[C@@]2(c3cc(C#Cc4ccc(OC)cc4)ccc31)[C@H](C(=O)NC[C@H](O)c1ccccc1)[C@H]1C(=O)O[C@H](c3ccccc3)[C@H](c3ccccc3)N1[C@@H]2c1ccc(OCCO)cc1	none (no result: PD-1 reverse act, NOMO-1 viab)
O=C1CCC(=O)N1CNc1cc(C(F)(F)F)cc(C(F)(F)F)c1	none
COc1ccc(S(=O)(=O)Nc2ccc3c(c2)CC(=O)N([C@@H](C)CO)C[C@H](C)[C@@H](CN(C)Cc2ccc(Cl)c(Cl)c2)O3)cc1	NOMO-1 viab 88
O=C(CSc1nc2ccccc2c(=O)n1-c1ccccc1)Nc1ccc(F)c(Cl)c1	none (no result: PD-1 reverse act, YB-1 expression, ROS inducer)
C[C@H]1CN([C@@H](C)CO)C(=O)Cc2cc(NC(=O)Nc3ccc(C(F)(F)F)cc3)ccc2O[C@H]1CN(C)Cc1ccc(C(F)(F)F)cc1	NOMO-1 viab 136
C[C@@H]1CN([C@@H](C)CO)C(=O)Cc2cc(NC(=O)Cc3ccccc3)ccc2O[C@@H]1CN(C)CC1CCCCC1	none
Cc1ccc(S(=O)(=O)Nc2ccc3c(c2)CC(=O)N([C@@H](C)CO)C[C@H](C)[C@H](CN(C)Cc2ccc(Oc4ccccc4)cc2)O3)cc1	NOMO-1 viab 120.4
O=[N+]([O-])c1ccc(O)c(C(c2c[nH]c3ccccc23)c2c[nH]c3ccccc23)c1	none (no result: YB-1 expression)
O=C(/C=C/c1ccccc1)Nc1ccc2[nH]c(=O)[nH]c2c1	none (no result: PD-1 reverse act, NOMO-1 viab, YB-1 expression)
Cc1ccc(S(=O)(=O)N(C)C[C@@H]2Oc3ccc(NC(=O)Nc4ccccc4)cc3CC(=O)N([C@H](C)CO)C[C@@H]2C)cc1	NOMO-1 viab 99.7 (no result: PD-1 reverse act)
c1ccc2c(Cc3c[nH]c4ccccc34)c[nH]c2c1	none (no result: PD-1 reverse act)
O=C(O)c1cccc(CN2CCN(c3ccccc3)CC2)c1	none
COc1cc(/C=C/C(=O)N2CCC=CC2=O)cc(OC)c1OC	NOMO-1 viab 118.9 (no result: PD-1 reverse act)
C[C@H](CO)N1C[C@H](C)[C@@H](CN(C)Cc2ccccc2)Oc2c(NC(=O)C3CCCCC3)cccc2C1=O	none
Cc1ccc(S(=O)(=O)NCCN2CCOCC2)cc1-c1nnc2c3ccccc3c(C)nn12	none (no result: PD-1 reverse act, YB-1 expression, ROS inducer)
c1ccc(C(c2ccccc2)N2CCN(CCCc3c[nH]c4ccccc34)CC2)cc1	NOMO-1 viab 116
Cc1cc(C)c(-n2c(O)c(C=Nc3cccc(O)c3)c(=O)[nH]c2=O)c(C)c1	none (no result: PD-1 reverse act, NOMO-1 viab, YB-1 expression)
C[C@@H]1CN([C@H](C)CO)C(=O)c2cccc(NC(=O)Nc3ccc4c(c3)OCO4)c2O[C@H]1CN(C)Cc1ccc(Cl)c(Cl)c1	NOMO-1 viab 87.1
C[C@H](CO)N1C[C@H](C)[C@H](CN(C)Cc2ccc(C(=O)Nc3ccccc3N)cc2)Oc2ccc(NS(=O)(=O)c3ccc(Cl)cc3)cc2C1=O	NOMO-1 viab 96
c1ccc(-c2ccc3c4ccccc4cc-3o2)cc1	NOMO-1 viab 106
O=C(CN1C(=O)CCc2ccccc21)NCCc1ccccc1	none (no result: PD-1 reverse act, NOMO-1 viab, YB-1 expression)
COc1ccc2nc(Sc3c([N+](=O)[O-])nc(C)n3Cc3ccccc3)[nH]c2c1	NOMO-1 viab 102 (no result: YB-1 expression)
C[C@@H]1CN([C@H](C)CO)C(=O)Cc2cc(NS(=O)(=O)c3ccc(Cl)cc3)ccc2O[C@@H]1CN(C)CC1CCCCC1	NOMO-1 viab 114
CC(C)(C)c1ccc(OCC(N)=NC(=O)c2ccc(OC(F)(F)F)cc2)cc1	NOMO-1 viab 136
Cc1nn(-c2ccccc2)nc1CNS(=O)(=O)c1c(C)noc1C	none (no result: PD-1 reverse act, NOMO-1 viab, YB-1 expression)
CC(=O)N(c1ccc2oc3c(c2c1)CCCC3)S(=O)(=O)c1cccc2cccnc12	none (no result: YB-1 expression)
O=C(Nc1cccc(Cl)c1)Nc1nc(-c2ccc(OC(F)(F)F)cc2)no1	none (no result: PD-1 reverse act, NOMO-1 viab, YB-1 expression)
COc1cc(C(=O)Nc2cc(-c3nc4ncccc4o3)ccc2C)ccc1OCc1ccc(Cl)cc1	NOMO-1 viab 112 (no result: YB-1 expression)
C#CCOc1ccc(C(Nc2ccccn2)c2ccc3cccnc3c2O)cc1 (configuration not stated)	NOMO-1 viab 112.8 (no result: PD-1 reverse act, YB-1 expression, ROS inducer)
COC(=O)c1cc(S(=O)(=O)/C=C/c2ccccc2)c(Cl)cc1Cl	ROS inducer 121 (no result: PD-1 reverse act, NOMO-1 viab, YB-1 expression)
C=C1C(=O)O[C@H]2[C@H]1[C@@H](OC(=O)C(C)(O)CCl)C(OC(C)=O)/C(C(=O)OC)=C\CC[C@@]1(C)O[C@H]21 (some centres not stated)	NOMO-1 viab 109.1
S=C(c1nc2ccccc2[nH]1)N1CCOCC1	YB-1 expression 5.19
C[C@@H]1CN([C@@H](C)CO)C(=O)Cc2cc(NC(=O)Nc3ccc(C(F)(F)F)cc3)ccc2O[C@@H]1CN(C)C(=O)Nc1ccc2c(c1)OCO2	NOMO-1 viab 124.6, ROS inducer inconclusive (no result: PD-1 reverse act)
C[C@@H]1CN([C@H](C)CO)C(=O)c2cccc(N(C)C)c2O[C@H]1CN(C)Cc1ccc2c(c1)OCO2	none (no result: PD-1 reverse act)
CCCc1cc(=O)[nH]c(/N=C(\N)Nc2cccc(C)c2)n1	none (no result: PD-1 reverse act, NOMO-1 viab, YB-1 expression)
COC(CC(c1c(O)cc2cc(C)oc(=O)c2c1O)c1c(O)cc2cc(C)oc(=O)c2c1O)C(=O)O (configuration not stated)	none
O=C(CCn1nc(-c2ccccc2)ccc1=O)NCCc1ccccc1	none (no result: PD-1 reverse act, NOMO-1 viab, YB-1 expression)
C#Cc1cccc(Nc2ncnc3cc(OC)c(OC)cc23)c1	NOMO-1 viab 96.1
C[C@@H]1CCCCO[C@@H](CN(C)Cc2ccncc2)[C@@H](C)CN([C@H](C)CO)C(=O)c2cc(NC(=O)Nc3ccc(C(F)(F)F)cc3)ccc2O1	none (no result: PD-1 reverse act)
Cc1ccccc1NC(NC(=O)c1ccco1)C(=O)c1ccccc1 (configuration not stated)	none (no result: PD-1 reverse act, NOMO-1 viab, YB-1 expression)
Fc1nc(Nc2ccccc2)c2c(c1Cl)Oc1ccccc1O2	none (no result: PD-1 reverse act, NOMO-1 viab, YB-1 expression)
CCN(CC)C(=O)c1ccc(OC(C)=O)cc1	none (no result: PD-1 reverse act, NOMO-1 viab, YB-1 expression)
CC(C)Cc1ccc(C(C)C(=O)N2CCN(c3ccc(C(F)(F)F)cn3)CC2)cc1 (configuration not stated)	none (no result: PD-1 reverse act, NOMO-1 viab, YB-1 expression)
COCCOC(=O)N1C(=O)[C@@]2(c3ccccc31)[C@H](c1ccccc1OCCO)N1[C@H](c3ccccc3)[C@H](c3ccccc3)OC(=O)[C@H]1[C@@H]2C(=O)N1CCc2cc(OC)c(OC)cc2C1	ROS inducer 214 (no result: PD-1 reverse act, NOMO-1 viab)
COCCOC(=O)N1C(=O)[C@@]2(c3ccccc31)[C@H](c1ccc(O)cc1)N1[C@H](c3ccccc3)[C@H](c3ccccc3)OC(=O)[C@H]1[C@@H]2C(=O)N1CCc2cc(OC)c(OC)cc2C1	none (no result: PD-1 reverse act, NOMO-1 viab)
C[C@@H]1CCCCO[C@@H](CN(C)C(=O)NC2CCCCC2)[C@@H](C)CN([C@H](C)CO)C(=O)c2cc(NC(=O)Nc3ccc(C(F)(F)F)cc3)ccc2O1	NOMO-1 viab 99
O=C(NCc1cccnc1)c1cnn2c(C(F)(F)F)cc(-c3ccccc3)nc12	none (no result: YB-1 expression, ROS inducer)
COC(=O)c1cc(OC)c(OC)cc1NC(=O)COc1ccc2ccccc2c1Br	none (no result: YB-1 expression)
O=C1CC(=Nc2ccc(F)c(C(F)(F)F)c2)c2ccccc2C1=O	none (no result: PD-1 reverse act, NOMO-1 viab, YB-1 expression)
Cc1ccc(S(=O)(=O)Nc2ccc3c(c2)C(=O)N([C@H](C)CO)C[C@H](C)[C@@H](CN(C)Cc2ccc(C(F)(F)F)cc2)OCCCC[C@@H](C)O3)cc1	NOMO-1 viab 112 (no result: PD-1 reverse act)
COc1ccc(C2=NN(S(C)(=O)=O)C(c3ccc(C)cc3)C2)cc1 (configuration not stated)	none
